Sampled rows, rich in hits. Any-hit rate of the full collection: about 8.3%.
MARV entry inh: Marburg virus entry inhibition; Marburg virus pseudotyped entry inhibition, cell reporter; Potency, µM (titrated, usually from 37.8 µM), for inactives: top-dose activity change, negative = inhibition, usual class: inhibitors; 300,000 tested, 1.8% active; calls by dose curve; tested in HEK293 cells; also: potency is read from the fitted curve at half-maximal effect
FBPA Giardia inh: inhibitors of Giardia lamblia fructose-1,6-bisphosphate aldolase; A8B2U2; purified Giardia FBPA; Potency, µM (doses to about 59.6 µM), without a hit: top-dose activity, negative = inhibition, usual class: inhibitors; 290,000 tested, 0.71% active; AID 2451; also: potency is read from the fitted curve at half-maximal effect; nearly all actives have a fitted effect of over 55% in size
Target sequence (A8B2U2 whole entry, looked up): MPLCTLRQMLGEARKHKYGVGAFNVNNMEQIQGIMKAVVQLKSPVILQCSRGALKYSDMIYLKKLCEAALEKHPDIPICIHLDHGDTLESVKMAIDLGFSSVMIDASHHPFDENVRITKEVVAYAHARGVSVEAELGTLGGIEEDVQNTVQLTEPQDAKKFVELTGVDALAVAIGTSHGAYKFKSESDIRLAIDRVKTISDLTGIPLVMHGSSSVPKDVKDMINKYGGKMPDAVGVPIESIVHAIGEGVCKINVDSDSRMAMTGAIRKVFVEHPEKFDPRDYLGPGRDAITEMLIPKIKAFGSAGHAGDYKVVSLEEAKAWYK
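40 nM FBPA preincubated 10 min at RT with compound (up to 57.5 uM final), then substrate plus GAPDH/TPI/NAD/arsenate coupling and diaphorase/resazurin added. Fluorescence read after 20 min at RT, 525/598 nm.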
LASV entry inh: inhibitors of Lassa virus binding or cell entry | Lassa virus pseudotype entry inhibition, cell reporter | 300,000 tested, 1.2% active | AID 540256 | Potency, µM (titrated, usually from 37.9 µM), for the others: at the top dose activity change, negative = inhibition, most hits filed as inhibitors; calls by dose curve; tested in HEK293 cells; also: potency is read from the fitted curve at half-maximal effect; nearly all actives have a fitted effect of over 50% in size
FMDV antiviral: foot and mouth disease virus antiviral activity. FMDV antiviral cell-based qHTS. 410,000 tested, 1.2% active. Potency, µM (top dose mostly 57.9 µM), for the others: top-dose activity change, negative = inhibition, most hits filed as inhibitors. AID 1159524; calls by dose curve; tested in HEK293T cells; also: read-out not given here; potency is read from the fitted curve at half-maximal effect; nearly all actives have a fitted effect of over 45% in size
HCV inhibitor: HCV inhibition | 340,000 tested, 3.4% active | AID 651820 | Potency, µM (highest dose often 41.8 µM), for inactives: at the highest dose activity change, negative = inhibition, actives largely listed as inhibitors | Huh7.5.1 HCVcc-Cre infection, luciferase reporter, 44 h; also: potency is read from the fitted curve at half-maximal effect
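HCVcc-Cre virus at an moi near 0.5 was added right after compound to cells cultured 4 h from seeding (1,000 cells/well). Luciferase activity was determined 44 h later, 15 min after substrate addition at RT.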
HCMV antiviral: inhibitors of human cytomegalovirus | HFF cells, HCMV-luciferase reporter, 72 h; hits give low values | activity change, negative = inhibition, % at 57.5 µM | 410,000 tested, 4.5% active; in the data active = activity change below about -60%; inconclusive = no clear call, values can overlap the other calls; inactive = above about -39%
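Cell-based, HFFs, 1000 cells/well, 16 h 37C; cpds in DMSO + HCMV-luc, MOI 1 PFU/cell; 72 h 37C; OneGlo luminescence after 5 min RT; norm. to buffer vs Salinomycin 10uM.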
An asterisk follows results filed as active; [ ] = remark or other dose. Unless noted, calls follow the shape of the dose curve; as a rule, active = well fitted curve in the direction sought with a large enough effect; inconclusive = small, poorly fitted or top-dose-only effect, or another doubt; inactive = no such curve, though single readings can be large; an effect the other way counts as inactive or inconclusive. % is scaled to controls: 0 for no effect and ±100 for the full control effect.

Results for CC(C)(C)c1cc(NCc2ccccn2)n2ncc(-c3ccccc3)c2n1 ?
MARV entry inh: inconclusive; FBPA Giardia inh: -4%; LASV entry inh: inconclusive; FMDV antiviral: 25%; HCV inhibitor: 13µM*; HCMV antiviral: -7

What do the screens show for `O=C(CSC1=Nc2ccccc2C2=NC(Cc3ccccc3)C(=O)N12)Nc1cccc(Cl)c1` (centres undefined)?
LASV entry inh: inconclusive; FMDV antiviral: -24%; HCMV antiviral: -72*

What do the screens show for `COc1ccc2[nH]c3c(C)c4ccncc4c(C)c3c2c1`?
FBPA Giardia inh: -14%; FMDV antiviral: inconclusive; HCV inhibitor: 2.2µM*; HCMV antiviral: -77*

How did O=C(CCN1CCOCC1)NC12CC3CC(CC(C3)C1)C2 do in these assays?
FBPA Giardia inh: -11%; FMDV antiviral: 9%; HCV inhibitor: 7%; HCMV antiviral: 34

How did Cc1cc(C)c(S(=O)(=O)N2CCN(C(=O)C3COc4ccccc4O3)CC2)c(C)c1 (centres undefined) do in these assays?
FMDV antiviral: -29%; HCV inhibitor: 11µM*; HCMV antiviral: 8

How did CCOC(=O)/C(=N\Nc1ncnc2ccccc12)c1ccc(C)cc1 do in these assays?
MARV entry inh: inconclusive; FBPA Giardia inh: 4%; LASV entry inh: 1.1µM*; FMDV antiviral: inconclusive; HCV inhibitor: 0%; HCMV antiviral: 150

Results for CCOc1ccc(-c2nnn(CC(=O)Nc3cc(OC)ccc3OC)n2)cc1OCC ?
MARV entry inh: 3%; FBPA Giardia inh: 3%; LASV entry inh: -4%; FMDV antiviral: -11%; HCV inhibitor: 7%; HCMV antiviral: 52

What do the screens show for `O=C(NCc1ccccn1)c1ccccc1OCc1ccc(F)cc1`?
MARV entry inh: -22%; LASV entry inh: -4%[46.1 µM]; FMDV antiviral: -24%; HCV inhibitor: -15%; HCMV antiviral: 1

Results for Ic1ccccc1CN[C@@H]1C2CCN(CC2)[C@@H]1C(c1ccccc1)c1ccccc1 ?
FMDV antiviral: inconclusive; HCV inhibitor: inconclusive; HCMV antiviral: -99*

What do the screens show for `COc1ccc(-c2cc(C(=O)Nc3c(C(=O)c4ccc(C)c(F)c4)oc4ccccc34)no2)cc1`?
MARV entry inh: inconclusive; LASV entry inh: 2%[46.1 µM]; FMDV antiviral: -2%; HCMV antiviral: 12

What do the screens show for `CC(C)(C)c1cc(C(=O)NC2CC2)n(Cc2ccc(F)cc2)n1`?
MARV entry inh: inconclusive; FBPA Giardia inh: 1%; LASV entry inh: inconclusive; FMDV antiviral: 0%; HCV inhibitor: 16%; HCMV antiviral: -3

What do the screens show for `COCC#Cc1ccc2c(c1)O[C@H](CN(C)C(=O)c1ccccc1)[C@@H](C)CN([C@H](C)CO)S2(=O)=O`?
HCMV antiviral: -6

How did S=C(NCc1ccc(Cl)cc1)NC1CCN(Cc2ccccc2)CC1 do in these assays?
MARV entry inh: 6.3µM*; FBPA Giardia inh: 1%; LASV entry inh: inconclusive; FMDV antiviral: -25%; HCV inhibitor: 4µM*; HCMV antiviral: -89*

Results for COc1ccc(-c2oc3ncnc(NCCCN4CCOCC4)c3c2-c2ccc(OC)cc2)cc1 ?
MARV entry inh: inconclusive; FBPA Giardia inh: 1%; LASV entry inh: -32%; FMDV antiviral: inconclusive; HCV inhibitor: 2.8µM*; HCMV antiviral: inconclusive

Results for CCN(CC)CCCC(C)n1c(-c2ccccc2)nc2c(NC3CCCCC3)nc(C)nc21 (centres undefined) ?
FBPA Giardia inh: 6%

Results for Cn1c(=O)[nH]c2nnc(-c3ccc(Cl)c(Cl)c3)nc2c1=O ?
MARV entry inh: inconclusive; FBPA Giardia inh: inconclusive; LASV entry inh: 10µM*; FMDV antiviral: -30%; HCV inhibitor: 18%; HCMV antiviral: 25

Results for COc1ccc(Oc2ccc(/C=C/C(=O)c3ccc(O)cc3)cc2[N+](=O)[O-])cc1 ?
MARV entry inh: inconclusive; FBPA Giardia inh: -6%; LASV entry inh: 13µM*; FMDV antiviral: inconclusive; HCV inhibitor: inconclusive; HCMV antiviral: -98*

How did COc1ccccc1C(=O)N1CCN(Cc2cc(=O)oc3cc(C)ccc23)CC1 do in these assays?
MARV entry inh: -5%[46.1 µM]; LASV entry inh: -1%[46.1 µM]; FMDV antiviral: -11%; HCMV antiviral: 6

Results for CCC1=C2CC[C@H]3C(=O)N(CC)C(=O)[C@H]3[C@H]2[C@@]2(C)C(=O)N(CC(=O)OC)C(=O)N2C1=O ?
FBPA Giardia inh: -3%

What do the screens show for `S=C(NCCc1ccccc1)N1CCC2CC1c1cc(-c3ccc4c(c3)OCO4)ccc12` (centres undefined)?
FMDV antiviral: -9%; HCMV antiviral: -75*

Results for CCc1ccc(-c2nc(CSCC(=O)N3CCN(c4ccc(F)cc4)CC3)c(C)o2)cc1 ?
MARV entry inh: 7%[46.1 µM]; LASV entry inh: 21%[46.1 µM]; FMDV antiviral: inconclusive; HCMV antiviral: -80*

Results for Cc1c(NC(=O)c2ccc3c(c2)OCO3)cccc1-c1nc2ccccc2o1 ?
MARV entry inh: 21µM*; FBPA Giardia inh: 0%; LASV entry inh: 21µM*; FMDV antiviral: -10%; HCV inhibitor: inconclusive; HCMV antiviral: -33

Results for O=C(COc1ccccc1)NC1CCS(=O)(=O)C1 (centres undefined) ?
MARV entry inh: 0%; FBPA Giardia inh: 5%; LASV entry inh: 7%; FMDV antiviral: -11%; HCV inhibitor: 11%; HCMV antiviral: 2

What do the screens show for `Nn1c(SCc2nc3ccccc3[nH]2)nnc1-c1ccccc1`?
MARV entry inh: -5%; FBPA Giardia inh: -2%; LASV entry inh: -8%; FMDV antiviral: 7%; HCV inhibitor: -2%; HCMV antiviral: -1

How did O=C(C=Cc1ccccc1)c1c[nH]c2ccccc2c1=O do in these assays?
MARV entry inh: inconclusive; LASV entry inh: inconclusive; FMDV antiviral: -18%; HCV inhibitor: 11µM*; HCMV antiviral: -77*

How did CCN1C(=O)N(S(=O)(=O)C(F)(F)F)C(c2ccccc2)C(C(=O)OC)=C1C (centres undefined) do in these assays?
MARV entry inh: -6%[14.2 µM]; LASV entry inh: inconclusive

How did COc1ccc(CCNC(=O)c2cc(Sc3cccc(Cl)c3)nc3ccccc23)cc1OC do in these assays?
LASV entry inh: inconclusive; FMDV antiviral: inconclusive; HCMV antiviral: -84*

What do the screens show for `CC1CCN(S(=O)(=O)c2ccc3nc(NCc4ccccc4)ccc3c2)CC1`?
LASV entry inh: inconclusive; FMDV antiviral: 11%; HCMV antiviral: -32

What do the screens show for `COC(=O)[C@H]1[C@H](CO)[C@H]2Cn3c(cccc3=O)[C@H]2N1Cc1ccccc1Cl`?
HCMV antiviral: 18

Bioassay records from PubChem BioAssay.
